Measured values reported in PubChem BioAssay (Tox21).
Results filed as inconclusive are left out. Activity calls are given as the source filed them. Unless noted, calls come from the whole dose curve; as a rule, active = well fitted curve in the direction sought with a large enough effect in the repeat runs; inconclusive = weak or mixed curves; inactive = no such curve, though single readings can be large; an effect the other way counts as inactive or inconclusive.

Tests used:
[1] = qHTS assay to identify small molecule HDAC inhibitors (AID 1259364); note: top concentration of the series differs between compounds; nearly all actives have a fitted effect of over 45% in size
Summary of the method: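 Luminescence read after 30 min room-temperature HDAC-Glo incubation measures cellular class I/II HDAC activity. Compounds were applied for 2 hr at 37 C to HCT-116 wild-type cells seeded the day before.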

[2] = qHTS assay to identify small molecule HDAC inhibitors - cell viability counter screen (AID 1259365); note: series mostly up to about 92 µM; nearly all actives have a fitted effect of over 50% in size
Summary of the method: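 Following a 2hr exposure of overnight-plated wild-type HCT-116 cells to DMSO-delivered compounds, CellTiter-Glo was added and luminescence recorded after 30min at room temperature.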

[3] = qHTS assay to identify small molecule agonists of the sonic hedgehog signaling (Shh) pathway - cell viability counter screen (AID 1259366); note: nearly all actives have a fitted effect of over 50% in size
Summary of the method: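 After a 4hr attachment at 37C, NIH/3T3 cells bearing an integrated Gli1-driven luciferase reporter were dosed with compounds. Treatment lasted 24hr, with the final hour including CellTiter-Fluor for a fluorescence viability measurement.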

[4] = qHTS assay to identify small molecule antagonists of the sonic hedgehog signaling (Shh) pathway - cell viability counter screen (AID 1259367); note: nearly all actives have a fitted effect of over 55% in size
Summary of the method: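 Tox21 library chemicals were tested on a Gli1-Luc NIH/3T3 clone (2,000 cells/well) stimulated by conditioned medium; viability was quantified as fluorescence from CellTiter-Fluor reagent added at 23 hr.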

[5] = qHTS assay to identify small molecule agonists of the sonic hedgehog signaling (Shh) pathway (AID 1259368; calls by dose curve;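 note: NIH/3T3-derived 3T3Gli1-Luc cells carrying a stable Gli1-driven firefly luciferase reporter; series mostly up to about 92 µM; nearly all actives have a fitted effect of over 15% in size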)
Summary of the method: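 Luminescence was read after 30 min at room temperature with luciferase reagent. Before that, 3T3Gli1-Luc cells (NIH/3T3 clone, stable Gli1-Luc reporter; 2,000/well) were exposed to compounds for 24 hr at 37C, 5% CO2, compounds being added 4 hr post-plating.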

[6] = qHTS assay to identify small molecule antagonists of the sonic hedgehog signaling (Shh) pathway (AID 1259369; calls by dose curve; note: nearly all actives have a fitted effect of over 45% in size)
Summary of the method: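 Antagonist mode: compound added to 3T3 Gli1-Luc cells followed by conditioned-medium stimulation, 24 h at 37 C, 5% CO2. Inhibition taken as loss of Gli1-driven luciferase luminescence.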

[7] = molecular target: Estrogen receptor beta (Homo sapiens) (UniProt Q92731); test: qHTS assay to identify small molecule agonists of the estrogen receptor beta (ER-beta) signaling pathway (AID 1259377; active = well fitted activation curve with a large enough effect in the signal ratio in the repeat runs, not every such curve was filed as active; the % refers to the signal ratio)
Estrogen receptor beta (Homo sapiens), sequence (Q92731 whole entry, looked up): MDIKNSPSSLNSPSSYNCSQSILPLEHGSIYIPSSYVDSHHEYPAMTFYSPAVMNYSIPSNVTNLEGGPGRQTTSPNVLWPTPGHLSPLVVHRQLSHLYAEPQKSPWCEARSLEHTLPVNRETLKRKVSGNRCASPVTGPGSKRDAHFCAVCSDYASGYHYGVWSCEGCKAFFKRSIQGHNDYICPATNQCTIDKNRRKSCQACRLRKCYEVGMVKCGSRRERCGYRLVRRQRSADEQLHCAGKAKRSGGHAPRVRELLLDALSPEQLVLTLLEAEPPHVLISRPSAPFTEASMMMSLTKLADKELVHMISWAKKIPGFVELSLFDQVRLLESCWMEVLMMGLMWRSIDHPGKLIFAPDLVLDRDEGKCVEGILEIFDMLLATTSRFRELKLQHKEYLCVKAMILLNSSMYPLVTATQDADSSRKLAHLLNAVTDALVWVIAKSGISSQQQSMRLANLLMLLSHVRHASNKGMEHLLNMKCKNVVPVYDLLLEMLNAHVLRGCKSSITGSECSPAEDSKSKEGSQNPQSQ
Summary of the method: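 In HEK293T cells bearing a UAS-beta-lactamase reporter under ER-beta control, DMSO-delivered compounds were incubated for 16 hr at 37C. Activity was detected as fluorescence 2 hours after LiveBLAzer B/G FRET substrate addition.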

[8] = molecular target: Estrogen receptor beta (Homo sapiens) (UniProt Q92731); test: qHTS assay to identify small molecule antagonists of the estrogen receptor beta (ER-beta) signaling pathway (AID 1259378; active = well fitted inhibition curve with a large enough effect in the signal ratio in the repeat runs, not every such curve was filed as active; the % refers to the signal ratio)
Summary of the method: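 ER-beta-UAS-bla HEK293T cells in 2% charcoal-stripped FBS medium treated with compound plus 1nM final 17-beta-estradiol for 16 hr at 37C. Beta-lactamase reporter read by FRET substrate fluorescence after 2 hours at room temperature.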

[9] = qHTS assay to identify small molecule agonists of the androgen receptor (AR) signaling pathway in the presence of an antagonist - cell viability counter screen (AID 1259379);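 note: MDA-kb2 human breast cancer cells carrying an MMTV luciferase reporter; series mostly up to about 92 µM; nearly all actives have a fitted effect of over 25% in size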
Summary of the method: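 Cytotoxicity counter-screen run in the same wells as the nilutamide-challenged (3.0 µM final) AR agonist assay in MDA-kb2 cells. Compounds tested at 15 concentrations for 16 h, 37 °C without CO2; CellTiter-Fluor fluorescence read.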

[10] = qHTS assay to identify small molecule agonists of the estrogen receptor beta (ER-beta) signaling pathway - cell viability counter screen (AID 1259380); note: nearly all actives have a fitted effect of over 30% in size
Summary of the method: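 Cell viability counter screen: CellTiter-Glo luminescence (30 min, room temperature) measured in the same wells as the beta-lactamase readout, after 16 hr compound exposure at 37C of ER-beta-bla HEK293T cells in 2% charcoal-stripped FBS medium.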

[11] = qHTS assay to identify small molecule antagonists of the estrogen receptor beta (ER-beta) signaling pathway - cell viability counter screen (AID 1259382); note: series mostly up to about 92 µM; nearly all actives have a fitted effect of over 55% in size
Summary of the method: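 Cytotoxicity was measured in the same wells by CellTiter-Glo luminescence after 30 min at room temperature. Cells were ER-beta-bla HEK293T in charcoal-stripped serum, given compound together with 1 nM E2 and incubated 16 h at 37C.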

[12] = molecular target: Estrogen receptor (Homo sapiens) (UniProt P03372); test: qHTS assay to identify small molecule agonists of the estrogen receptor alpha (ER-alpha) signaling pathway in the presence of an antagonist (AID 1259383; calls by dose curve; note: top concentration of the series differs between compounds; nearly all actives have a fitted effect of over 15% in size)
Estrogen receptor (Homo sapiens), sequence (P03372 whole entry, looked up): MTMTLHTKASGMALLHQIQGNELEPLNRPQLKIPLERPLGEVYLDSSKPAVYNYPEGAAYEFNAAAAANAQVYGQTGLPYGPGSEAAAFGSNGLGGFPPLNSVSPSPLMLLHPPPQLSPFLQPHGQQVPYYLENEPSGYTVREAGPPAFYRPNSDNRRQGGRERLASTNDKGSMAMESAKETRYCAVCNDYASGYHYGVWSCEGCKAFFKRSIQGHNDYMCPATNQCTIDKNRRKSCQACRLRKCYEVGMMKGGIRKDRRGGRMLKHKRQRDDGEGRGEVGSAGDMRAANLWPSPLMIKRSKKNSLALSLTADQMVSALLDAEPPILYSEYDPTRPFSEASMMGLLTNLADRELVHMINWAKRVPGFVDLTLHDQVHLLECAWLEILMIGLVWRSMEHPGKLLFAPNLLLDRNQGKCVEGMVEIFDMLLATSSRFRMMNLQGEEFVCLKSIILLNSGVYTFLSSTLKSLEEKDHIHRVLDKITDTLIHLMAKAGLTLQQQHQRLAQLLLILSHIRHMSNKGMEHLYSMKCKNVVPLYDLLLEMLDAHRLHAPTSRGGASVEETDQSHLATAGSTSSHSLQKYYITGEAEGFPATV
Summary of the method: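 Agonist-mode confirmation run in the presence of 10.0nM (final) ICI-182,780 antagonist. The reporter was ERE-driven luciferase in VM7Luc4E2 cells, grown in charcoal-stripped serum. Cells were exposed to 15-concentration compound series for 22hr, then ONE-Glo luminescence was read.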

[13] = qHTS assay to identify small molecule agonists or antagonists of the thyroid stimulating hormone receptor (TSHR) signaling pathway - wild type cell line counter screen (AID 1259384; calls by dose curve)
Summary of the method: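 Wild-type Hek293 cells, 800/well, 18 h at 37C, then compound with Ro20-1724 for 30 min RT. cAMP by HTRF (cAMP-d2/anti-cAMP cryptate), 1 h RT, fluorescence read. 15 concentrations, triplicates.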

[14] = molecular target: Thyrotropin receptor (Homo sapiens) (UniProt P16473); test: qHTS assay to identify small molecule antagonists of the thyroid stimulating hormone receptor (TSHR) signaling pathway (AID 1259385; calls by dose curve; note: nearly all actives have a fitted effect of over 20% in size)
Thyrotropin receptor (Homo sapiens), sequence (P16473 whole entry, looked up): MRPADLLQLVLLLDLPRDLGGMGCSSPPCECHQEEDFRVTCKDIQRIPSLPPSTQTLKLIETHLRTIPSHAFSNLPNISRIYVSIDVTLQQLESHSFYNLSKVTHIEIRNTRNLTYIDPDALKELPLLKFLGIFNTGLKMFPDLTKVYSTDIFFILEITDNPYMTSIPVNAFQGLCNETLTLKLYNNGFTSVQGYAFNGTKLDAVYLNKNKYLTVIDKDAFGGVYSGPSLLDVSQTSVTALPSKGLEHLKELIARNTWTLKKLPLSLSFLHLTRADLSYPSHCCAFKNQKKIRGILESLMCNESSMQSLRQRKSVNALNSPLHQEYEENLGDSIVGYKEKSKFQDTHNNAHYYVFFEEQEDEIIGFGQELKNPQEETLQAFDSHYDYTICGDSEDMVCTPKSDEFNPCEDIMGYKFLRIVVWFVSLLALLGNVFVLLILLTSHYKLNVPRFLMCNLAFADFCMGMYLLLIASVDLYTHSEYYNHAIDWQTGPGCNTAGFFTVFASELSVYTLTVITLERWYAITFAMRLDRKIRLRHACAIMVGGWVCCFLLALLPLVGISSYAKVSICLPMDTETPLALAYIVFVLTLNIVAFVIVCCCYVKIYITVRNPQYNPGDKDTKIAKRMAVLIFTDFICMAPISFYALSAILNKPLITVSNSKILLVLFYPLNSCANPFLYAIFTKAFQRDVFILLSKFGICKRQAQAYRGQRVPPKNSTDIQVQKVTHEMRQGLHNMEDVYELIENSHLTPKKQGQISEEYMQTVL
Summary of the method: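 TSHR-HEK293 cells (800/well) plated 18 h, then compounds with Ro20-1724 and TSH at 1.5 ng/mL final, 30 min at room temperature. cAMP quantified by HTRF (cAMP-d2/anti-cAMP-cryptate, 1 h); 15 concentrations in triplicate.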

[15] = molecular target: Progesterone receptor (Homo sapiens) (UniProt P06401); test: qHTS assay to identify small molecule antagonists of the progesterone receptor (PR) signaling pathway (AID 1346795; active = well fitted inhibition curve with a large enough effect in the signal ratio in the repeat runs, not every such curve was filed as active; the % refers to the signal ratio)
Progesterone receptor (Homo sapiens), sequence (P06401 whole entry, looked up): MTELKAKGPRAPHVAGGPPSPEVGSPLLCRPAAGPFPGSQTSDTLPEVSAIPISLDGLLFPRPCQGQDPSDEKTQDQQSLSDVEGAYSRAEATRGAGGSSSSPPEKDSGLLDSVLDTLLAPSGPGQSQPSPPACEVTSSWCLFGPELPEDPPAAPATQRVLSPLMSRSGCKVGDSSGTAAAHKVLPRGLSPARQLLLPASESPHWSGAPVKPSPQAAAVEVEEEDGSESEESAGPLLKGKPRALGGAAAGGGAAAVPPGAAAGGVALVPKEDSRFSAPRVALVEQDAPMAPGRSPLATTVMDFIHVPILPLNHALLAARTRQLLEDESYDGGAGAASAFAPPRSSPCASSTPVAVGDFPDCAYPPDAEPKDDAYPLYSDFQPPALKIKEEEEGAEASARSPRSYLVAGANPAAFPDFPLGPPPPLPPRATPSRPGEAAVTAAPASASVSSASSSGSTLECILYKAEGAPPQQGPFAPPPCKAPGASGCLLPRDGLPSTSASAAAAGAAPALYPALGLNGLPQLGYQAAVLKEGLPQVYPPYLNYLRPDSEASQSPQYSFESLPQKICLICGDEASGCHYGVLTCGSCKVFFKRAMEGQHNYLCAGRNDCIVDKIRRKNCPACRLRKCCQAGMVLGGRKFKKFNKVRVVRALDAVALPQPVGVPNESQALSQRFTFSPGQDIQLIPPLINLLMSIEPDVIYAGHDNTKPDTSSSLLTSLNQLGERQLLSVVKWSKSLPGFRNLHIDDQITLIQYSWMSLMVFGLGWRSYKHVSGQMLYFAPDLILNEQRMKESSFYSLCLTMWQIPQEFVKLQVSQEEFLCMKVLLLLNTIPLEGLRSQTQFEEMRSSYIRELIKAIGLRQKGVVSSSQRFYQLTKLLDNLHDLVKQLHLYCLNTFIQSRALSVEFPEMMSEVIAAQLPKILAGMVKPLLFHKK
Summary of the method: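 Inhibition of R5020-induced (1 nM final) beta-lactamase reporter signal in PR-UAS-bla HEK293T cells was scored by FRET fluorescence after overnight (16 hr) compound treatment.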

[16] = qHTS assay to identify small molecule antagonists of the progesterone receptor (PR) signaling pathway - cell viability counter screen (AID 1346798); note: series mostly up to about 92 µM; nearly all actives have a fitted effect of over 50% in size
Summary of the method: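 ATP content as viability readout: CellTiter-Glo luminescence, 30 min room temperature, in PR-UAS-bla HEK293T cells after 16 hr compound/R5020 treatment at 37C and 5% CO2.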

[17] = molecular target: Androgen receptor (Homo sapiens) (UniProt P10275); test: qHTS assay to identify small molecule agonists of the androgen receptor (AR) signaling pathway in the presence of an antagonist (AID 1259381; calls by dose curve; note: nearly all actives have a fitted effect of over 15% in size)
Androgen receptor (Homo sapiens), sequence (P10275 whole entry, looked up): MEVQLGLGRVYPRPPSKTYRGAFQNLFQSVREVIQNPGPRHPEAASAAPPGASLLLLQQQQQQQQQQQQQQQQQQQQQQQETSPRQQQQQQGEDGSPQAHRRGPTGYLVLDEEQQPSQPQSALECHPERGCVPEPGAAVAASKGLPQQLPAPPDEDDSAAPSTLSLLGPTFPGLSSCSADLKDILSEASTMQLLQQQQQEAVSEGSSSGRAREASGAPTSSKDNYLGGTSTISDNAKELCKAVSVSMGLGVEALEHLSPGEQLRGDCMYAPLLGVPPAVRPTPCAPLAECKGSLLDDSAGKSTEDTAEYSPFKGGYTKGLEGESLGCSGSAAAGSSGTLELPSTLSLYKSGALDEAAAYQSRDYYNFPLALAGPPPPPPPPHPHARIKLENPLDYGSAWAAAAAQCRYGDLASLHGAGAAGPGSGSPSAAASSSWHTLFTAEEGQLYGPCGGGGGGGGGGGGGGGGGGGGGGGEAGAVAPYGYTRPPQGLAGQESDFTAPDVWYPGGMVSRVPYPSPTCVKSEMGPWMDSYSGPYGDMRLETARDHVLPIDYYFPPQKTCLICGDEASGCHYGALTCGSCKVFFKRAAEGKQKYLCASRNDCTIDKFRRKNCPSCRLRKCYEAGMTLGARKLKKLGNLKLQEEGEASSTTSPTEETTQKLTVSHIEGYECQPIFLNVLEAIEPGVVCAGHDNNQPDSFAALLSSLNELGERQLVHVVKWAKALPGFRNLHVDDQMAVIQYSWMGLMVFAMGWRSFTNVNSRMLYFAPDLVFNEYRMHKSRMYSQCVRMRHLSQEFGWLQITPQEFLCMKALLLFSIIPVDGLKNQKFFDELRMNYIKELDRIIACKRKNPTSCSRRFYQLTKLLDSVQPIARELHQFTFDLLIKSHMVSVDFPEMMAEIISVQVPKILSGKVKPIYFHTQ
Summary of the method: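 Agonist-mode confirmation run against 3.0 uM final nilutamide: compounds titrated at 15 concentrations onto MDA-kb2 MMTV-luciferase reporter cells. Luminescence measured with ONE-Glo following 16 hr incubation, 37C, 0% CO2.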

[18] = qHTS assay to identify small molecule agonists of the estrogen receptor alpha (ER-alpha) signaling pathway in the presence of an antagonist - cell viability counter screen (AID 1259386); note: series mostly up to about 92 µM; nearly all actives have a fitted effect of over 30% in size
Summary of the method: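 Compounds tested at 15 concentrations for 22 h at 37C alongside 10.0nM (final) ICI-182,780 antagonist, in VM7Luc4E2 cells grown in phenol red-free, charcoal-stripped medium. Viability read by CellTiter-Fluor fluorescence after 1 h reagent incubation.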

[19] = qHTS assay to identify small molecule agonists of the progesterone receptor (PR) signaling pathway - cell viability counter screen (AID 1346799; calls by dose curve; note: nearly all actives have a fitted effect of over 45% in size)
Summary of the method: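 Cytotoxicity in PR-bla HEK293T cells: 16 h compound, 37C; CellTiter-Glo added post-FRET read; luminescence after 30 min RT.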

[20] = molecular target: Progesterone receptor (Homo sapiens) (UniProt P06401); test: qHTS assay to identify small molecule agonists of the progesterone receptor (PR) signaling pathway (AID 1346784; calls by dose curve; note: nearly all actives have a fitted effect of over 30% in size)
Summary of the method: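 Using charcoal-stripped serum (2%) to limit endogenous steroids, PR-UAS-bla HEK 293T cells received compounds for 16 hr at 37C after 6 hr plating; beta-lactamase FRET fluorescence was recorded following 2 hr substrate loading at room temperature.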

Measured: Potency

CCCC(CC)c1ccccc1 (centres undefined)
inactive: [1] | [2] | [3] | [4] | [5] | [6] | [7] | [8] | [9] | [10] | [11] | [12] | [13] | [14] | [15] | [16]

CCO
inactive: [1] | [2] | [3] | [4] | [5] | [6] | [7] | [8] | [9] | [10] | [17] | [11] | [13] | [14] | [18] | [15] | [19]

C[C@H]1[C@@H](c2ccccc2)NC(=O)N1C
inactive: [1] | [2] | [3] | [4] | [5] | [6] | [7] | [8] | [9] | [10] | [11] | [12] | [20] | [15] | [19]

O=NN(CCCl)C(=O)NC1CCCCC1
inactive: [1] | [2] | [3] | [4] | [5] | [6] | [7] | [8] | [9] | [10] | [11] | [18] | [20] | [15] | [16]

CCCCCC/C=C/C(=O)OC
inactive: [1] | [2] | [3] | [4] | [5] | [6] | [7] | [8] | [9] | [10] | [11] | [13] | [14] | [18] | [20] | [15] | [16] | [19]

CCOc1cccc(N)c1
inactive: [1] | [2] | [3] | [4] | [5] | [6] | [7] | [8] | [9] | [10] | [11] | [13] | [14] | [18] | [20] | [15] | [16] | [19]

CC(=O)CCc1ccc(OC(C)=O)cc1
inactive: [1] | [2] | [3] | [4] | [5] | [6] | [7] | [8] | [9] | [10] | [11] | [12] | [13] | [14] | [20] | [15] | [16]

O=C(O)CNC(=O)CNC(=O)CNC(=O)CSC(=O)c1ccccc1
inactive: [1] | [2] | [3] | [4] | [5] | [6] | [7] | [8] | [9] | [11] | [12] | [13] | [14] | [18] | [15] | [16] | [19]

O=C(O)c1cc2ccccc2nc1C(=O)O
inactive: [1] | [2] | [3] | [4] | [5] | [6] | [7] | [8] | [9] | [10] | [11] | [12] | [13] | [14] | [18] | [15]
